# Screening results (PubChem BioAssay)
# Sampled rows, rich in hits. Any-hit rate of the full collection: about 3.9%.
# Bead autofluor: counter-screen for toxin protease inhibitors: compound fluorescence | compound autofluorescence counterscreen, microsphere flow cytometry; active compounds read high | fluorescence intensity (test concentration not listed) | hit rate 3.1% among 360,000 | AID 624483; in the data active = fluorescence intensity above about 16000; inconclusive = no clear call, values can overlap the other calls
# Anthrax LF prot: blocks Bacillus anthracis lethal factor protease | P15917 | multiplex microsphere protease cleavage assay, LF | inhibition, % at 10 µM | hit rate 0.12% among 360,000 | AID 588501; note: plate controls were buffer without enzyme for full effect and enzyme alone for no effect
# BoNT-A LC inh2: blocks Botulinum neurotoxin A light chain protease; multiplex microsphere protease substrate cleavage, flow cytometry; inhibition, % at 10 µM; hit rate 0.17% among 360,000; AID 588499; note: plate controls were buffer without enzyme for full effect and enzyme alone for no effect
# SARS 3CLpro inh-1: SARS-CoV 3CLpro protease inhibition | P0C6X7 | recombinant SARS-CoV 3CLpro, quenched FRET peptide cleavage | inhibition, % at 6 µM | hit rate 0.14% among 290,000 | AID 1706; in the data active = inhibition above about 12%
# BoNT F protease: inhibitors of Botulinum neurotoxin F light chain protease. Multiplex microsphere protease cleavage assay, flow cytometry. inhibition, % at 10 µM. hit rate 0.22% among 360,000. AID 588497; in the data active = inhibition above about 35%, passing the limit was not always enough; inconclusive = no clear call, values can overlap the other calls; note: plate controls were buffer without enzyme for full effect and enzyme alone for no effect
# DUSP3 inh: inhibitors of human VHR1 phosphatase (DUSP3) | P51452 | recombinant VHR phosphatase, pNPP absorbance | inhibition, % at 13.3 µM | hit rate 0.52% among 290,000 | AID 1654; in the data active = inhibition above about 50%
# SARS 3CLpro inh-2: SARS 3CLpro inhibition, confirmation assay; shares compounds with SARS 3CLpro inh-1; QFRET protease activity assay; inhibition, % at 6 µM; hit rate 36% among 380; AID 1879; in the data active = inhibition above about 13%
# The depositor's hits bear a star; ? = inconclusive; . = no result given. Cut-off read from the data, not from the text of the source, unless noted: active = inhibition above about 30%; inconclusive = no clear call, values can overlap the other calls; inactive = below that.
SMILES,Bead autofluor,Anthrax LF prot,BoNT-A LC inh2,SARS 3CLpro inh-1,BoNT F protease,DUSP3 inh,SARS 3CLpro inh-2
Cc1ccc(C(=O)C2=C(O)C(=O)N(Cc3cccnc3)C2c2ccc(OC(C)C)cc2)o1 (configuration not stated),3476,2.9,8.8,12.6*,11.2,-19.7,-7.2
COc1ccc(CNc2nc3ccccc3n2C(C)C)c(O)c1,3042,8.7,1.4,-5.7,?,11.4,.
O=C(O)CCC(=O)Nc1ccc(Sc2ccc([N+](=O)[O-])cc2)cc1,2125,-1.7,-0.3,4.4,-5.6,-7.9,.
COC(=O)[C@@H](Cc1c[nH]c2ccccc12)NC(=O)c1cc(=O)[nH]c2ccccc12,4649,-5.4,0.1,13.6*,6.1,21.7,2.3
Clc1ccccc1Nc1nc(-c2cccnc2)cs1,4401,-0.3,-0.1,13.9*,0.9,-13.6,10.9
COc1cc(NC(=O)c2cc(Cl)nnc2Cl)cc(OC)c1OC,2550,1.5,0.6,22.2*,5.4,20.4,6.2
COc1ccc(C(=O)C[n+]2cc(-c3ccc(OC)cc3)n3c2CCCC3)cc1,3984,-2.2,0.9,3.8,3.3,41.8,.
O=C(O)CSCC(=O)N(Cc1ccccc1)c1nc(-c2ccccc2)c(-c2ccccc2)s1,5364,0.0,1.3,12.5*,11.9,16.6,5.5
CC1(C)CNC(=O)c2sc(NC(=O)c3ccccc3Cl)nc2C1,3817,-2.4,0.3,-0.5,-2.0,18.5,.
O=C(c1cc(=O)[nH]c2ccccc12)N1CCN(c2ccccc2)CC1,4110,-0.1,-0.9,32.3*,1.8,-15.2,31.4*
COc1ccc(-c2sc3ccc(OC)cc3c2-c2ccc(OC)nc2)cc1,2871,-2.9,0.3,.,8.2,.,.
O=C(CSC(=S)N1CCCC1)N/N=C/c1c(O)[nH]c(=S)[nH]c1=O,3554,0.5,-0.3,.,-6.0,.,.
CC(=O)NC1(C(F)(F)F)N=C(c2ccccc2)NC1=O (configuration not stated),2294,0.8,1.2,3.0,-3.7,-1.5,.
COc1cc(OC)c(OC)cc1CNc1cc(C)ccc1OC,11305,-5.1,-1.5,1.5,-11.9,11.9,.
COc1ccccc1OCCNC(=O)c1cc(=O)[nH]c2ccccc12,4246,-8.2,-1.3,62.1*,1.8,-8.7,65.2*
O=[N+]([O-])c1ccccc1/C=C/C=N/n1c(-c2ccco2)n[nH]c1=S,2055,2.3,-0.3,15.3*,0.1,14.9,4.1
COc1ccc(N2CCN(C(=O)Cc3ccc(C)cc3)CC2)cc1,3256,-8.9,1.6,-3.0,15.0,-34.7,.
COC(=O)c1ccc(OC(=O)CN2C(=O)c3ccccc3C2=O)cc1,3709,38.2*,-5.5,14.9*,?,-15.8,13.7*
Cc1cc(=O)n2nc(N3CCC(C(=O)NCC(C)c4ccccc4)CC3)sc2n1 (configuration not stated),5388,-0.8,0.5,0.0,0.1,1.1,.
O=C(Nc1ccccc1N1CCCC1)c1ccccc1F,3527,-1.6,1.3,0.4,10.5,26.1,.
CC1(C(=O)Nc2nccs2)Cc2ccccc2C(=O)O1 (configuration not stated),10744,-0.8,0.4,8.5,2.5,2.9,.
CCOc1ccc(N(CC(=O)Nc2ccc(CC)cc2)S(=O)(=O)c2c(C)[nH]c(=O)[nH]c2=O)cc1,4255,-2.6,1.5,14.5*,-2.6,-9.0,-2.0
COc1ccc(C(=O)Nn2cnc3scc(-c4cccs4)c3c2=O)c(O)c1,4455,3.3,0.1,13.6*,4.8,.,6.3
CCc1ccc2c(c1)C(NC(C)=O)C(=O)N2CCN1CCOCC1 (configuration not stated),3646,-10.6,-7.4,13.9*,-44.2,-3.8,49.9*
Cc1cc(C(=O)NC2CCCc3c2cnn3-c2ccc(C(C)(C)C)cc2)n[nH]1 (configuration not stated),4631,-1.1,-0.6,13.2*,-4.4,1.9,1.6
Cc1ccc(NC(=S)NC(NC(=O)c2ccco2)C(Cl)(Cl)Cl)cc1 (configuration not stated),2296,-0.5,0.1,-0.3,8.9,19.2,.
COc1ccc(/C=N/NC(=O)c2ccncc2)cc1CSc1nc2ccccc2s1,10272,0.4,1.5,-1.0,-3.0,-6.1,.
Cc1noc(C)c1S(=O)(=O)Nc1ccc(C(=O)Nc2ccc(OC(F)(F)F)cc2)cc1,5445,-1.4,1.3,12.8*,6.0,2.2,7.6
